In the supplement of paper PMC10849652:
The full data set covers some 7,900 targets. This sample favours those with a hit. About 0.6% of all pairs of compound and target were hits.

What was measured:
Test in all cases: log2 fold change, soluble protein after heating vs DMSO (PISA); higher = thermal stabilisation; K562 cells, 10 uM, 30 min; active = over 0.2 and 3.5 SD of the protein, either way, in both replicates (recomputed)
[1] = compound: CS(=O)(=O)c1ccc(-c2cnc(N)c(C(=O)Nc3ccccc3)n2)cc1
Method in brief: (§1)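 Quantification of soluble protein used TMTpro 16plex LC-MS/MS, with channel sums equalised. Samples were the supernatant after 21,000xg for 90 min of pooled aliquots from K562 cells (2×10^6 cells/mL) treated with 10 μM compound for 30 min, heated for 3 min over 48°C-58°C, and extracted in PBS with 0.5% NP-40 at 4°C. Values, from duplicates, describe thermal stability against control samples on a log2 fold-change scale.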

crizotinib = compound: C[C@@H](Oc1cc(-c2cnn(C3CCNCC3)c2)cnc1N)c1c(Cl)ccc(F)c1Cl [crizotinib]
Method in brief: as §1

[2] = compound: C[C@@H]1COCCN1C2=NC(=NC(=C2)C3(CC3)S(=O)(=O)C)C4=C5C=CNC5=CC=C4
Method in brief: as §1

[3] = compound: C[C@H](C1=CC=C(C=C1)C(=O)NC2=C3C=CNC3=NC=C2)N
Method in brief: as §1

duvelisib = compound: C[C@H](Nc1ncnc2nc[nH]c12)c1cc2cccc(Cl)c2c(=O)n1-c1ccccc1 [duvelisib]
Method in brief: as §1

tozasertib = compound: Cc1cc(Nc2cc(N3CCN(C)CC3)nc(Sc3ccc(NC(=O)C4CC4)cc3)n2)n[nH]1 [tozasertib]
Method in brief: as §1

[4] = compound: Cc1cc(SCc2sc(-c3ccc(C(F)(F)F)cc3)nc2C)ccc1OCC(=O)O
Method in brief: as §1

doramapimod = compound: Cc1ccc(-n2nc(C(C)(C)C)cc2NC(=O)Nc2ccc(OCCN3CCOCC3)c3ccccc23)cc1 [doramapimod]
Method in brief: as §1

ispinesib = compound: Cc1ccc(C(=O)N(CCCN)[C@@H](c2nc3cc(Cl)ccc3c(=O)n2Cc2ccccc2)C(C)C)cc1 [ispinesib]
Method in brief: as §1

bafetinib = compound: Cc1ccc(NC(=O)c2ccc(CN3CC[C@H](N(C)C)C3)c(C(F)(F)F)c2)cc1Nc1nccc(-c2cncnc2)n1 [bafetinib]
Method in brief: as §1

nilotinib = compound: Cc1cn(-c2cc(NC(=O)c3ccc(C)c(Nc4nccc(-c5cccnc5)n4)c3)cc(C(F)(F)F)c2)cn1 [nilotinib]
Method in brief: as §1

[5] = compound: Cc1nc(Nc2n[nH]c3c2CN(C(=O)N[C@H](CN(C)C)c2ccccc2)C3(C)C)c2sccc2n1
Method in brief: as §1

dasatinib = compound: Cc1nc(Nc2ncc(C(=O)Nc3c(C)cccc3Cl)s2)cc(N2CCN(CCO)CC2)n1 [dasatinib]
Method in brief: as §1

[6] = compound: Cc1ncc(-c2ccnc(Nc3ccc(S(C)(=O)=O)cc3)n2)n1C(C)C
Method in brief: as §1

[7] = compound: Cn1cc(-c2ccc3c(c2)CCN3C(=O)Cc2cccc(C(F)(F)F)c2)c2c(N)ncnc21
Method in brief: as §1

[8] = compound: Cn1cc(-c2ccc3nnc(C(F)(F)c4ccc5ncccc5c4)n3n2)cn1
Method in brief: as §1

tipifarnib = compound: Cn1cncc1[C@@](N)(c1ccc(Cl)cc1)c1ccc2c(c1)c(-c1cccc(Cl)c1)cc(=O)n2C [tipifarnib]
Method in brief: as §1

mubritinib = compound: FC(F)(F)c1ccc(/C=C/c2nc(COc3ccc(CCCCn4ccnn4)cc3)co2)cc1 [mubritinib]
Method in brief: as §1

gandotinib = compound: Cc1cc(Nc2cc(CN3CCOCC3)c3nc(C)c(Cc4ccc(Cl)cc4F)n3n2)n[nH]1 [gandotinib]
Method in brief: as §1

[9] = compound: Cc1cccc(CC(=O)N2CCc3c2ccc(-c2cn(C)c4ncnc(N)c24)c3F)n1
Method in brief: as §1

Measured: log2 fold change

NAA11 (UniProt Q9BSU3)
Sequence of UniProt Q9BSU3 (Q9BSU3 whole entry, looked up): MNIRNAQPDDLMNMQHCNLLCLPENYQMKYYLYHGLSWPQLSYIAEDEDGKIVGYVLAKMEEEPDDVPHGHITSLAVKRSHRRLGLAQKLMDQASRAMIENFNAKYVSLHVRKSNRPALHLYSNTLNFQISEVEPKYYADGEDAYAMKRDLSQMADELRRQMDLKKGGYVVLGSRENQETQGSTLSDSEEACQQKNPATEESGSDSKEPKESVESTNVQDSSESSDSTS
inactive: [1] 0.027 | crizotinib -0.065 | [2] 0.006 | [3] 0.086 | duvelisib -0.015 | tozasertib 0.007 | [4] 0.114 | doramapimod -0.037 | ispinesib -0.009 | bafetinib 0 | nilotinib -0.093 | [5] 0.015 | dasatinib 0.059 | [6] -0.003 | [7] 0.102 | [8] 0.176 | tipifarnib 0.011 | mubritinib -0.081

MYLK (UniProt Q15746)
active: doramapimod 1.42 | bafetinib 0.827 | nilotinib 0.856 | dasatinib 0.65
inactive: [1] 0.279 | crizotinib 0.027 | [3] 0.107 | duvelisib 0.009 | gandotinib -0.018 | tozasertib 0.327 | [4] 0.04 | ispinesib -0.054 | [9] -0.063 | [5] 0.147 | [6] 0.136 | [7] -0.107 | [8] -0.128 | tipifarnib 0.047 | mubritinib 0

NME2P1 (UniProt O60361)
Sequence of UniProt O60361 (O60361 whole entry, looked up): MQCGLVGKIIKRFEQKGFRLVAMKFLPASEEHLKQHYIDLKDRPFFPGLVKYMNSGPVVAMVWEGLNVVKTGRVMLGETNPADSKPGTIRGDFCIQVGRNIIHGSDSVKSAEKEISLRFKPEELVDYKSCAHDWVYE
inactive: [1] -0.093 | crizotinib -0.066 | [2] -0.114 | [3] 0.079 | gandotinib -0.346 | tozasertib -0.012 | doramapimod 0.27 | ispinesib -0.119 | bafetinib 0.058 | [9] 0.059 | nilotinib -0.236 | [5] -0.014 | [6] -0.107 | [7] -0.081 | [8] -0.013 | tipifarnib -0.055 | mubritinib 0.073

NA isoform 3 (UniProt Q4G0T1)
inactive: [1] 0.023 | crizotinib -0.004 | [3] -0.157 | duvelisib 0.042 | tozasertib 0.005 | [4] -0.001 | doramapimod 0.077 | ispinesib -0.099 | bafetinib -0.198 | nilotinib -0.021 | [5] -0.009 | dasatinib -0.093 | [6] 0.01 | [7] -0.065 | [8] 0.059 | tipifarnib -0.066 | mubritinib -0.066

NME7 (UniProt Q9Y5B8)
Sequence of UniProt Q9Y5B8 (Q9Y5B8 whole entry, looked up): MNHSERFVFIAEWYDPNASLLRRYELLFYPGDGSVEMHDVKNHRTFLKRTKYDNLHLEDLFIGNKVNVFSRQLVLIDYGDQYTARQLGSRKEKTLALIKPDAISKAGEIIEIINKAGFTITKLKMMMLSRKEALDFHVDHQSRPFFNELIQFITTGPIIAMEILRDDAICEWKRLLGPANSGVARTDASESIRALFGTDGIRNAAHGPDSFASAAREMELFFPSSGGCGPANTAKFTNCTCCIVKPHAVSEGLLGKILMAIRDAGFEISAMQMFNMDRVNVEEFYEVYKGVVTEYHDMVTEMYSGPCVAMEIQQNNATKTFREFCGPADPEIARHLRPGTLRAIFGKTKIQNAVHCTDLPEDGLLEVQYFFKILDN
inactive: [1] -0.187 | crizotinib -0.136 | [2] -0.027 | [3] 0.046 | duvelisib -0.031 | gandotinib -0.091 | tozasertib 0.068 | [4] 0.056 | doramapimod 0.033 | ispinesib -0.117 | bafetinib -0.14 | [9] 0.071 | dasatinib -0.245 | [7] -0.044 | [8] 0.009 | tipifarnib -0.001 | mubritinib -0.279

MSH2 (UniProt P43246)
Sequence of UniProt P43246 (P43246 whole entry, looked up): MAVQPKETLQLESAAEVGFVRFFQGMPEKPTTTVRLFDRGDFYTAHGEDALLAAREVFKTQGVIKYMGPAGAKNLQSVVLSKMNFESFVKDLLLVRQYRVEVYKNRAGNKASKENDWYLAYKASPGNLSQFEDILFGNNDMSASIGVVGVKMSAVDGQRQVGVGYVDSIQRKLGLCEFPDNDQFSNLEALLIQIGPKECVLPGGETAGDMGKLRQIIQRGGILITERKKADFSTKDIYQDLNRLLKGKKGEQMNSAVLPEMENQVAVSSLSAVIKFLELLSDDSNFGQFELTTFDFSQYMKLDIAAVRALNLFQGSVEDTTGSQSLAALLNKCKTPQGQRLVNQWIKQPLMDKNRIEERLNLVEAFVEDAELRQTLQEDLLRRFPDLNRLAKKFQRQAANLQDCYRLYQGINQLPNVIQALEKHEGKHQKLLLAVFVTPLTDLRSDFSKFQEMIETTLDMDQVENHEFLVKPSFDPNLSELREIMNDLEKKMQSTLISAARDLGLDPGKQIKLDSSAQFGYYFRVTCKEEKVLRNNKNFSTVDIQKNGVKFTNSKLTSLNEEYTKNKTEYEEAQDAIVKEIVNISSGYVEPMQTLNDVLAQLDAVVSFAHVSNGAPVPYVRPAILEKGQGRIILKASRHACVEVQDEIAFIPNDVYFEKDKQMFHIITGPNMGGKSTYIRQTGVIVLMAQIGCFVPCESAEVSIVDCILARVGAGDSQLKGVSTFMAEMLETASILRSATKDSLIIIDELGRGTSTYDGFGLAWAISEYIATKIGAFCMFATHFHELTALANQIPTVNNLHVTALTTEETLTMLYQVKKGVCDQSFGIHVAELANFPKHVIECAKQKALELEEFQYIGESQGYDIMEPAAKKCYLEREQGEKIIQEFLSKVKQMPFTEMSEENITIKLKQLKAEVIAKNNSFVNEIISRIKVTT
inactive: [1] 0.057 | crizotinib 0.04 | [2] 0.056 | [3] -0.038 | duvelisib 0.08 | gandotinib -0.02 | tozasertib 0.072 | [4] 0.117 | doramapimod -0.067 | ispinesib 0.09 | bafetinib 0 | [9] 0.04 | nilotinib -0.003 | [5] -0.103 | dasatinib -0.038 | [6] 0.034 | [7] 0.024 | [8] 0.035 | tipifarnib -0.063 | mubritinib 0.156

NAT14 (UniProt Q8WUY8)
Sequence of UniProt Q8WUY8 (Q8WUY8 whole entry, looked up): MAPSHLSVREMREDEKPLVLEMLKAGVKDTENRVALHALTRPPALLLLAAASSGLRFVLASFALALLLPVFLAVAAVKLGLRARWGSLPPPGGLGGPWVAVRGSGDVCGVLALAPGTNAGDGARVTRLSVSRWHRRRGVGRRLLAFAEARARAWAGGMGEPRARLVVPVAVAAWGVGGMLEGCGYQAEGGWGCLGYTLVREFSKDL
active: ispinesib -0.418
inactive: [1] 0.006 | crizotinib -0.228 | [2] -0.019 | [3] -0.119 | duvelisib 0.03 | tozasertib -0.063 | [4] 0 | doramapimod -0.02 | bafetinib -0.071 | nilotinib 0.003 | [5] -0.052 | dasatinib -0.066 | [6] 0 | [7] -0.06 | [8] -0.209 | tipifarnib 0.054 | mubritinib 0.118

NNMT (UniProt P40261)
Sequence of UniProt P40261 (P40261 whole entry, looked up): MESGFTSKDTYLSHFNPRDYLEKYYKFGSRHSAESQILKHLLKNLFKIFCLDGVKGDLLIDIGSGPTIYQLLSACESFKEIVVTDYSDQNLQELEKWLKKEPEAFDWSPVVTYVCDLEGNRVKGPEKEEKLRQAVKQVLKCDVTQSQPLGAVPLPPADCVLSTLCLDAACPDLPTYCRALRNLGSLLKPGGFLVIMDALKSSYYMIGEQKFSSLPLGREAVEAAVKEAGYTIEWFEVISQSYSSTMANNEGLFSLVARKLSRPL
inactive: [1] 0.039 | crizotinib -0.08 | [2] 0.085 | [3] -0.06 | duvelisib 0.06 | gandotinib -0.002 | tozasertib -0.007 | [4] -0.09 | doramapimod 0 | bafetinib -0.038 | [9] 0.068 | nilotinib 0.015 | [5] 0.005 | dasatinib 0.037 | [6] -0.021 | [7] 0.052 | tipifarnib -0.002 | mubritinib 0.094

NECTIN2 isoform 2 (UniProt Q92692)
Sequence of UniProt Q92692 (Q92692 whole entry, looked up): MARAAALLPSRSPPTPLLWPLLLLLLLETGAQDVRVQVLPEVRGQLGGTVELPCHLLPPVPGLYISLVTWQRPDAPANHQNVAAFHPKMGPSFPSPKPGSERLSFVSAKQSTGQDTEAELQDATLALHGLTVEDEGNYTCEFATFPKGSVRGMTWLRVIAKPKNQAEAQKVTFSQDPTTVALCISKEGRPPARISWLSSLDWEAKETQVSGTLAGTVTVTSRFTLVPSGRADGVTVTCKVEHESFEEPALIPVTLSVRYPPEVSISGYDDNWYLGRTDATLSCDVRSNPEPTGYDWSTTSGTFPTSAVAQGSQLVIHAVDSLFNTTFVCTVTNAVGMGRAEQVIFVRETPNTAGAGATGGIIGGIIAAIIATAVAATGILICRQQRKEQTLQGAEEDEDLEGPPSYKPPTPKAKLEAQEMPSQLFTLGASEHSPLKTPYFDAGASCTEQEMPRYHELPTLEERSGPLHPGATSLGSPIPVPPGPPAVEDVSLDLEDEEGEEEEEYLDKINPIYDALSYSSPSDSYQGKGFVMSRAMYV
inactive: [1] -0.059 | crizotinib 0.062 | [2] -0.2 | duvelisib -0.248 | gandotinib -0.206 | [4] -0.149 | doramapimod -0.086 | ispinesib 0.198 | bafetinib -0.64 | [9] 0.145 | nilotinib 0.129 | [5] -0.016 | dasatinib 0.001 | [6] 0.006 | [8] -0.129 | mubritinib -0.049

NDUFA4 (UniProt O00483)
Sequence of UniProt O00483 (O00483 whole entry, looked up): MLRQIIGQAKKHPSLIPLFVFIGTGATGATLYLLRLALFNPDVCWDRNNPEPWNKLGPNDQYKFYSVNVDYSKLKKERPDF
inactive: [1] -0.045 | crizotinib 0.138 | [2] 0.162 | [3] -0.055 | duvelisib 0.142 | gandotinib -0.099 | tozasertib 0.025 | [4] 0.022 | doramapimod 0.034 | ispinesib 0.204 | bafetinib -0.043 | [9] 0.014 | nilotinib 0.024 | [5] 0.02 | dasatinib 0.032 | [6] -0.074 | [7] 0.039 | [8] 0.239 | tipifarnib 0.054 | mubritinib 0.018

NFYB (UniProt P25208)
Sequence of UniProt P25208 (P25208 whole entry, looked up): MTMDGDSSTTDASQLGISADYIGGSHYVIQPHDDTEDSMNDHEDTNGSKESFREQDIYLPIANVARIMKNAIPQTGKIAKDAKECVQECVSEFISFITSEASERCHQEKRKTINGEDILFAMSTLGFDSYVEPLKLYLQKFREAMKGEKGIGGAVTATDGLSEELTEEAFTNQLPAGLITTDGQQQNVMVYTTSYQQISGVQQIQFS
inactive: [1] -0.004 | crizotinib 0.069 | [3] -0.084 | duvelisib -0.123 | gandotinib 0.011 | tozasertib 0.085 | [4] -0.124 | doramapimod -0.028 | ispinesib 0.168 | bafetinib -0.086 | [9] -0.006 | nilotinib 0.074 | [5] -0.067 | dasatinib 0.124 | [6] 0.034 | [7] -0.012 | [8] -0.06 | tipifarnib -0.019 | mubritinib 0.127

NDFIP1 (UniProt Q9BT67)
Sequence of UniProt Q9BT67 (Q9BT67 whole entry, looked up): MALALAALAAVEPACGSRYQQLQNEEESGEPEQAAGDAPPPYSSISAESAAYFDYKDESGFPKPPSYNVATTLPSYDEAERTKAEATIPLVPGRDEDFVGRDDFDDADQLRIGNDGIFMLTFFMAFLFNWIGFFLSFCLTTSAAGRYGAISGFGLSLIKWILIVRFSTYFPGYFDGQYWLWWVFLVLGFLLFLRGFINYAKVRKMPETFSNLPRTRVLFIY
inactive: [1] 0.349 | crizotinib -0.004 | [2] 0.045 | [3] -0.167 | duvelisib 0.039 | gandotinib 0.052 | tozasertib 0.046 | [4] 0.08 | doramapimod -0.068 | ispinesib 0.015 | bafetinib -0.137 | [9] -0.08 | nilotinib -0.214 | [5] 0.354 | dasatinib 0.039 | [6] 0.225 | [7] -0.038 | [8] -0.072 | mubritinib -0.024

NUMBL (UniProt Q9Y6R0)
Sequence of UniProt Q9Y6R0 (Q9Y6R0 whole entry, looked up): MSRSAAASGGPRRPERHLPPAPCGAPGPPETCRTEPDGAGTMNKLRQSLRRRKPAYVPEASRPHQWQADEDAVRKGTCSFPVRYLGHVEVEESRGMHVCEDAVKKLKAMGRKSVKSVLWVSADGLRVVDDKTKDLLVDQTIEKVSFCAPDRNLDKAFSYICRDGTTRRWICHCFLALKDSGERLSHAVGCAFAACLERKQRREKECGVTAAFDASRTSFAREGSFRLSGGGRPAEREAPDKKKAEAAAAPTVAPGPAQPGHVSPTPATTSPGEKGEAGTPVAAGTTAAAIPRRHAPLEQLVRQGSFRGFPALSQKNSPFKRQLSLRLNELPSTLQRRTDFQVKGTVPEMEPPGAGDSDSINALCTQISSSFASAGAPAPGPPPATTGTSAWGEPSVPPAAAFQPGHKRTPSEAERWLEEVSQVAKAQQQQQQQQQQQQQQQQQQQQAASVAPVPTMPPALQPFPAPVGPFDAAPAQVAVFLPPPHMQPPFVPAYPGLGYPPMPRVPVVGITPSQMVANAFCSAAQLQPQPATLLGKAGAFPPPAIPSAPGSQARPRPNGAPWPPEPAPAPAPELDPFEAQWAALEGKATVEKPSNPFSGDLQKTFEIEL
inactive: [1] 0.13 | crizotinib -0.021 | [2] 0.056 | [3] 0.044 | duvelisib 0.07 | gandotinib -0.025 | [4] 0.108 | doramapimod 0.109 | ispinesib -0.187 | bafetinib -0.002 | [9] 0.113 | nilotinib -0.001 | [5] -0.136 | dasatinib -0.029 | [6] 0.027 | [7] 0.041 | [8] 0.097 | tipifarnib 0.068 | mubritinib 0.28

MLST8 (UniProt Q9BVC4)
Sequence of UniProt Q9BVC4 (Q9BVC4 whole entry, looked up): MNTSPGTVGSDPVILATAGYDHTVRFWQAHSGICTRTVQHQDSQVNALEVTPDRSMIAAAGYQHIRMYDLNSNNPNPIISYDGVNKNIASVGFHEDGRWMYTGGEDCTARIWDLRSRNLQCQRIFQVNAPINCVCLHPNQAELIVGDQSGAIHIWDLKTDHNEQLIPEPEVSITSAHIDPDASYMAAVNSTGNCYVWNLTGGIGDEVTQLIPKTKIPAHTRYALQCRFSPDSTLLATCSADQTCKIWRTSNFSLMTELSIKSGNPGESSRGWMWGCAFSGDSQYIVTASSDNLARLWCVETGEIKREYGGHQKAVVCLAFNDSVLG
inactive: [1] -0.07 | crizotinib -0.12 | [2] 0.014 | [3] 0.089 | duvelisib 0.067 | tozasertib 0.006 | [4] 0.079 | doramapimod 0.042 | bafetinib 0.005 | nilotinib -0.125 | [5] 0.085 | dasatinib -0.152 | [6] -0.059 | [7] 0.028 | tipifarnib -0.109 | mubritinib 0.1

MRPS24 (UniProt Q96EL2)
inactive: [1] 0.014 | crizotinib -0.031 | [2] 0.192 | [3] 0.082 | duvelisib -0.009 | gandotinib -0.117 | tozasertib 0.048 | [4] 0.094 | doramapimod -0.028 | bafetinib 0.283 | [9] 0.183 | nilotinib -0.195 | [5] 0.057 | dasatinib -0.024 | [6] 0.028 | [7] -0.141 | [8] 0.008 | tipifarnib -0.035 | mubritinib 0.186
active: ispinesib -0.427

MRFAP1 (UniProt Q9Y605)
Sequence of UniProt Q9Y605 (Q9Y605 whole entry, looked up): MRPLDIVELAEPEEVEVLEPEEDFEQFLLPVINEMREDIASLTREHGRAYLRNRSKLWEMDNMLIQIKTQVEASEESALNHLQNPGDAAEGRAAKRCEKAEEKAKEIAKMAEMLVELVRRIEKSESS
inactive: [1] -0.066 | crizotinib -0.142 | [3] -0.048 | duvelisib 0.072 | gandotinib -0.014 | tozasertib 0.027 | [4] -0.023 | doramapimod 0.045 | ispinesib 0.016 | bafetinib -0.045 | [9] -0.08 | nilotinib -0.174 | [5] -0.064 | dasatinib -0.054 | [6] 0.051 | [7] -0.024 | [8] 0.011 | tipifarnib -0.261 | mubritinib -0.075

NOP53 (UniProt Q9NZM5)
inactive: [1] -0.116 | crizotinib 0.029 | [2] -0.019 | [3] 0.638 | duvelisib -0.335 | gandotinib 0.377 | tozasertib 0.147 | [4] -0.027 | doramapimod 0.277 | ispinesib 0.015 | bafetinib 0.189 | [9] 0.059 | nilotinib 0.039 | [5] 0.217 | dasatinib 0.147 | [6] 0.027 | [7] -0.339 | [8] -0.178 | tipifarnib 0.161 | mubritinib -0.202
